Laboratory results taken from PubChem BioAssay (NCATS).
Inconclusive results are not listed. Active and inactive are the calls of the source. Unless noted, the rule behind the calls is not given here.

Assays:
[1] = qHTS profiling of the MIPE4 collection as inhibitors of Plasmodium falciparum (DD2) proliferation (Rep 2) (AID 743346); settings: P. falciparum Dd2 in erythrocytes, SYBR Green DNA, 72 h; at 28.5 µM unless noted
Method in brief: (§1)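 Erythrocytes infected with P. falciparum (0.3% parasitemia, 2.5% hematocrit) incubated with compounds 72 h at 37 C, 5% CO2. Lysis with saponin/Triton buffer containing SYBR Green I, overnight at room temperature in the dark; DNA fluorescence (485/535 nm) normalised to 0.29 uM artemisinin and DMSO.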

[2] = qHTS profiling of the MIPE4 collection as inhibitors of Plasmodium falciparum (HB3) proliferation (AID 743347);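 note: plate controls were DMSO vehicle wells for no effect and artemisinin wells for full effect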; settings: P. falciparum HB3 in erythrocytes, SYBR Green DNA, 72 h; at 28.5 µM unless noted
Method in brief: as §1

[3] = High-throughput drug toxicity screening in the BPDCN cell line Gen2.2 (AID 1224824); settings: Gen2.2 BPDCN cells; at 45.8 µM (top of the series) unless noted;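 note: cells exposed to compounds for 48 h before reading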
Method in brief: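 CellTiter-Glo luminescence read after 48 h compound exposure at 37 C defines viability; percent activity set with DMSO as 100% and bortezomib (9.2 uM final) as 0%. 500 exponentially growing cells per well, RPMI plus 10% FBS.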

[4] = High-throughput drug toxicity screening in the BPDCN cell line Cal-1 (AID 1224825); settings: Cal-1 BPDCN cell viability, qHTS; at 45.8 µM (top of the series) unless noted
Method in brief: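 Cal-1 cells, 500 per well in phenol-red-free RPMI with 10% FBS, exposed to compounds for 48 hours at 37C, 5% CO2. Viability read by CellTiter-Glo luminescence; percent activity normalized to DMSO (100%) and 9.2 uM bortezomib final (0%).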

[5] = qHTS assay for measurement of the activity of small molecule inhibitors on Zika virus induced Caspase-3 activity in human iPSC derived neural progenitor cells (hNPCs) (AID 1224857; active = well fitted inhibition curve with a large enough effect; note: nearly all actives have a fitted effect of over 65% in size; note: potency is the fitted concentration of half-maximal effect); settings: hNPCs ZIKV-induced caspase-3/7, Caspase-Glo luminescence, 6 h; series mostly up to 45.7 µM
Method in brief: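 Quantitative HTS format: human iPSC neural progenitors, 1 h compound pretreatment, ZIKV 2 FFU/cell for 6 h at 37 C. Percent inhibition derived from luminescent caspase-3/7 signal between uninfected and infected controls.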

[6] = qHTS Screen of the MIPE 4.0 Collection Against Ewings Sarcoma (EW8) (AID 1259255; active = well fitted inhibition curve with a large enough effect; note: nearly all actives have a fitted effect of over 35% in size; note: potency is the fitted concentration of half-maximal effect;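 for viability: 100% = DMSO-treated cells and 0% = medium-only wells without cells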); settings: EW8 Ewing sarcoma viability, CellTiter-Glo, 48 h; series mostly up to 45.8 µM
Method in brief: (§2)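 Viability screen: 48 h incubation at 37C, 95% humidity, 5% CO2 with serially titrated compound, followed by CellTiter-Glo readout.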

[7] = qHTS Screen of the MIPE 4.0 Collection Against Ewings Sarcoma (TC32) (AID 1259256; active = well fitted inhibition curve with a large enough effect; note: nearly all actives have a fitted effect of over 45% in size; note: potency is the fitted concentration of half-maximal effect); settings: TC32 Ewing sarcoma viability, CellTiter-Glo, 48 h; series mostly up to 45.8 µM
Method in brief: as §2

[8] = qHTS Screen of the MIPE 4.0 Collection Against Ewings Sarcoma (RDES) (AID 1259252; active = well fitted inhibition curve with a large enough effect; note: nearly all actives have a fitted effect of over 35% in size; note: potency is the fitted concentration of half-maximal effect); settings: RD-ES Ewing sarcoma viability, CellTiter-Glo, 48 h; series mostly up to 45.8 µM
Method in brief: as §2

[9] = qHTS Screen of the MIPE 4.0 Collection Against Ewings Sarcoma (TC71) (AID 1259253; active = well fitted inhibition curve with a large enough effect; note: nearly all actives have a fitted effect of over 40% in size; note: potency is the fitted concentration of half-maximal effect); settings: TC71 Ewing sarcoma viability, CellTiter-Glo, 48 h; series mostly up to 45.8 µM
Method in brief: as §2

[10] = qHTS assay for measurement of the activity of small molecule inhibitors on Zika virus induced Caspase-3 activity in human astrocytoma cells (AID 1224859; active = well fitted inhibition curve with a large enough effect;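 note: plate controls were ZIKV-infected untreated cells for no effect and uninfected cells for full effect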); settings: SNB-19 ZIKV-induced caspase-3/7, luminescence, 6 h; series mostly up to 45.7 µM
Method in brief: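 Readout is luminescence from Caspase-Glo 3/7 added after a 6 h ZIKV infection (2 FFU/cell) of compound-pretreated (1 h) SNB-19 cells; data expressed as % inhibition versus uninfected and infected wells.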

Row | SMILES | parasite growth, % of control (lower = inhibition) [1] | growth, % of control [2] | cell viability, % of control (lower = more cytotoxic) [3] | viability (% of control) [4] | Potency [5] | Potency [6] | Potency [7] | Potency [8] | Potency [9] | Potency [10]
1 | c1ccc2c(-c3cnn4cc(-c5ccc(N6CCNCC6)cc5)cnc34)ccnc2c1 | 6.79% | 5.81% | 3.03% | 3.05% | inactive | inactive | inactive | – | – | –
2 | CCc1ccc(OCc2ccccc2C(=O)Nc2ccc3nc(C)cc(N)c3c2)cc1 | 24.8% | 10% | 7.97% | 4.73% | inactive | 7.43 µM (active) | 9.35 µM (active) | 9.35 µM (active) | – | –
3 | Clc1cc(Cl)cc(CNc2ncncc2-c2ccc3c(c2)OCO3)c1 | 28.4% | 10.2% | 44.1% | 11.1% | inactive | – | – | – | – | –
4 | COc1cc2nc(-c3ccc(N4CCN(C)CC4)cc3)nc(NCCN3CCOCC3)c2cc1OC | 12.1% | 2.87% | 1.57% | 2.25% | 5.9 µM (active) | 0.0332 µM (active) | 0.0418 µM (active) | 0.0166 µM (active) | – | –
5 | CCc1ccc(C=C2SC(=S)NC2=O)cc1 | 115% | 87.9% | 159% | 83.2% | 20.9 µM (active) | inactive | inactive | inactive | – | –
6 | COc1cc(O)c2c(c1)C(=O)c1cc(C)cc(O)c1C2=O | 84.4% [at 9.64 µM] | 47.7% [at 9.64 µM] | 154% [at 23.2 µM] | 101% [at 23.2 µM] | inactive | – | inactive | – | inactive | –
7 | CCN(CC)CCOc1ccc(C(=C(Cl)c2ccccc2)c2ccccc2)cc1 | – | 9.51% | 136% | 50.6% | inactive | – | – | – | – | inactive
8 | COc1ccc(-c2cc(=O)c3c(O)cc(O)cc3o2)cc1O | – | 67.5% | 97.2% | 16.3% | 18.7 µM (active) | 13.2 µM (active) | 14.8 µM (active) | 5.26 µM (active) | – | –
9 | CC(=O)N(C)C1(c2ccccc2)CCN(CCC[C@]2(c3ccc(Cl)c(Cl)c3)CCCN(C(=O)c3ccccc3)C2)CC1 | 38.7% | 7.98% | 9.34% | 7.8% | inactive | 23.5 µM (active) | 26.4 µM (active) | 26.4 µM (active) | – | –
10 | O=C(Nc1ccccc1-c1cn2c(CN3CCNCC3)csc2n1)c1cnc2ccccc2n1 | 12.5% | 3.22% | 2.56% | 1.48% | 18.7 µM (active) | – | – | – | 23.5 µM (active) | –
11 | O=C(OCC#CCSc1nnc(-c2cccc3ccccc23)o1)c1cc2ccccc2s1 | 64.2% | 44.7% | 91.8% | 118% | inactive | inactive | – | – | – | –
12 | COc1ccc(-c2oc3c(CC=C(C)C)c(OC4O[C@H](CO)[C@@H](O)[C@H](O)[C@@H]4O)cc(O)c3c(=O)c2OC2O[C@@H](C)[C@H](O)[C@@H](O)[C@@H]2O)cc1 (stereo partly drawn) | – | 11.3% | 68.1% | 102% | inactive | – | 26.4 µM (active) | – | 26.4 µM (active) | –
13 | COc1ccc(-c2coc3cc(O)ccc3c2=O)cc1 | – | 92.8% | 191% | 109% | 18.7 µM (active) | inactive | inactive | inactive | – | –
14 | CCC(CC)[C@H](NC(C)=O)[C@@H]1[C@H](O)[C@@H](C(=O)O)C[C@@H]1N=C(N)N | – | 97.8% | 81.8% | 105% | inactive | inactive | inactive | inactive | inactive | –
15 | O=C(O)c1ccccc1C(=O)Nc1ccc(-c2ccccc2)cc1 | – | – | 156% | 111% | inactive | inactive | – | inactive | – | –
16 | CC(C)(C)COc1ccc(-n2cc(C(=O)O)cn2)cc1C#N | 76.9% | 67.6% | 112% | 106% | 14.8 µM (active) | inactive | inactive | inactive | inactive | –
17 | CNC1CCC(N(Cc2cccc(-c3ccncc3)c2)C(=O)c2sc3c(F)ccc(F)c3c2Cl)CC1 (stereo not drawn) | – | 6.39% | 0.6% | 0.705% | inactive | – | – | – | – | inactive
18 | NC(=O)c1ccc2nc(-c3ccc(Oc4ccc(Cl)cc4)cc3)[nH]c2c1 | 61.3% | 83.4% | 59.5% | 38% | inactive | – | – | – | 0.526 µM (active) | –
19 | O=C(O)c1cc(O)c2c(c1)C(=O)c1cccc(O)c1C2=O | 43.2% [at 57.5 µM] | 44.1% [at 57.5 µM] | 168% [at 92.2 µM] | 124% [at 92.2 µM] | 38.2 µM (active) | – | inactive | inactive | inactive | –
20 | Cc1ccc(F)c(NC(=O)Nc2ccc(-c3cccc4[nH]nc(N)c34)cc2)c1 | 13.4% | 9.71% | 5.38% | 1.55% | inactive | – | – | – | – | –
21 | CCn1c(C(=O)N(C2CC2)C2CC2)cc2c3c(ncn3C)c(Nc3cc(C)n(C)n3)nc21 | 23.5% | 11.5% | 144% | 90.8% | inactive | – | – | – | – | –
22 | Nc1ncnc2c1ncn2[C@@H]1O[C@@H](CO)[C@H](O)[C@H]1O | – | 111% | 235% | 117% | – | inactive | inactive | inactive | inactive | inactive
23 | CC=CC[C@@H](C)C(=O)[C@H]1C(=O)N[C@@H](C(C)C)C(=O)N(C)CC(=O)N(C)[C@@H](CC(C)C)C(=O)N[C@@H](C(C)C)C(=O)N(C)[C@@H](CC(C)C)C(=O)N[C@@H](C)C(=O)N[C@H](C)C(=O)N(C)[C@@H](CC(C)C)C(=O)N(C)[C@@H](CC(C)C)C(=O)N(C)[C@@H](C(C)C)C(=O)N1C | 107% | 103% | 62.3% | 37% | – | inactive | 18.7 µM (active) | 18.7 µM (active) | 16.6 µM (active) | inactive
24 | CC1(C)S[C@H]2[C@H](NC(=O)[C@@H](N)c3ccc(O)cc3)C(=O)N2[C@@H]1C(=O)O | 8.21% | 6.54% | 125% | 19.4% | – | inactive | – | – | – | inactive
25 | Cc1nc(N)sc1-c1ccnc(Nc2ccc(N3CCOCC3)cc2)n1 | 16.4% | 5.5% | 33.6% | 6.5% | – | 0.833 µM (active) | 16.6 µM (active) | 18.7 µM (active) | 14.8 µM (active) | inactive
26 | COc1ccc(-n2c(C)c([N+](=O)[O-])c3ccc(O)cc32)cc1 | 45.7% | 34.7% | 46.7% | 96.3% | – | – | 26.4 µM (active) | – | 16.6 µM (active) | inactive
